The first assay addresses C4orf45. The assay is described as follows: pooled miR-30 sensor sort-seq; sequence = guide strand. To be noted: shRNA.
Regarding TAGGTGGTTTGGAAGCTCTTGG, the sensor-assay potency score (higher = more potent) was -0.261.

For TTATATTTTGCTGGCAAGCTTC, the sensor-assay potency score (higher = more potent) is -1.08.

ATAAATATCTGAGATCTCCAGT yielded a sensor-assay potency score (higher = more potent) of 0.467.

Regarding TTTTGGTAGCTTCGGCAGCTTA, the sensor-assay potency score (higher = more potent) was -1.74.

TTATACTGTGGTATTCTCCAAC registered a sensor-assay potency score (higher = more potent) of -0.109.

On to TTAGGTGGTTTGGAAGCTCTTG, for which the sensor-assay potency score (higher = more potent) is -0.244.

TCTCTGATCAGTGTCCTCGAAA displayed a sensor-assay potency score (higher = more potent) of -0.979.

For the sequence TAATCCTTTATGTAGTCTGGAC, the sensor-assay potency score (higher = more potent) was -0.844.

The sequence TTTTTCTAACGCCAGATGCTGT displayed a sensor-assay potency score (higher = more potent) of -0.936.

Turning to TTATGTAGTCTGGACCTGTAAA, the sensor-assay potency score (higher = more potent) was -1.37.

In turn, TATTTTGCTGGCAAGCTTCTAT had a sensor-assay potency score (higher = more potent) of -0.0491.

In the case of TTCCTTTTTTGGTAGCTTCGGC, the sensor-assay potency score (higher = more potent) is -0.246.

A further assay concerns the target C5AR1. The description is as above. Particulars: shRNA.
For TTAGAAGTTTTATCCACAGGGG, the sensor-assay potency score (higher = more potent) was -0.274.

TTAACTCACTTACAAGAGCTTA registered a sensor-assay potency score (higher = more potent) of -0.512.

TAGAAGTTTTATCCACAGGGGT returned a sensor-assay potency score (higher = more potent) of -0.173.

On to TTCAGTCAACACGTTCCGGAGG, for which the sensor-assay potency score (higher = more potent) is -1.26.

The sequence TTCTACTTGTCTGTATTCTGAG registered a sensor-assay potency score (higher = more potent) of 0.386.

As for TTTGTCGTGGCTGTAGTCCACG, the sensor-assay potency score (higher = more potent) was -0.519.

With TGAAAGTGTAACAAATCGTGAG, the sensor-assay potency score (higher = more potent) was found to be 0.282.

Sequence TCTTCAGTCAACACGTTCCGGA gave a sensor-assay potency score (higher = more potent) of -0.631.

Consider TTATTCAGCAGCAGGAAGGTGG, for which the sensor-assay potency score (higher = more potent) is -0.586.

Values taken from the OligoGym collection.
Note: reference of the scale not given here.
